Experimental data taken from the supplement of paper PMC13380429.

Tested on: Vero E6 infected with SARS-CoV-2
Experiment: morphology score (similarity to uninfected cells); higher = more like uninfected cells
Settings: 24 h

Row | SMILES | morphology score
1 | C[C@H]1C[C@H]2[C@@H]3CCC4=CC(=O)C=C[C@]4(C)[C@@]3(Cl)[C@@H](O)C[C@]2(C)[C@@]1(O)C(=O)CO [beclomethasone] (10 µM) | 0.101
2 | C[N@+]1(CC2CC2)CC[C@]23c4c5ccc(O)c4O[C@H]2C(=O)CC[C@@]3(O)[C@H]1C5 [methylnaltrexone] (10 µM) | -0.0178
3 | CCOP(=S)(OCC)Oc1nc(Cl)c(Cl)cc1Cl [chlorpyrifos] (10 µM) | -0.24
4 | C[C@]12CC[C@@H]3c4ccc(O)cc4CC[C@H]3[C@@H]1C[C@@H](O)[C@@H]2O [estriol] (10 µM) | -0.0117
5 | O=C[C@H](F)[C@@H](O)[C@@H](O)[C@H](O)CO [2-fluoro-2-deoxy-D-galactose] (10 µM) | 0.127
6 | CCN(CCNC(=O)Nc1ccccc1Br)c1cccc(C)c1 (10 µM) | -0.0408
7 | N#CCC(=O)NN [cyacetacide] (10 µM) | 0.167
8 | NC(=O)c1nc(Nc2ccccc2)sc1NC(=O)C1CCCCC1 (0.833333 µM) | 0.0658
9 | CN(C)CC(=O)Nc1ccc2[nH]c(=O)c3ccccc3c2c1 (10 µM) | 0.202
10 | CC(C)(NS(=O)(=O)c1ccc(Oc2ccc(F)cc2)cc1)C(=O)NO (10 µM) | 0.193
11 | COc1cc(S(C)(=O)=O)ccc1Nc1nc2ccc(-c3ccc(NC(=O)[C@H](C)c4ccc(F)cc4)cc3)cn2n1 (10 µM) | -0.122
12 | CCC1(C2=NCCN2)Cc2ccccc2O1 (stereo unspecified) [efaroxan] (10 µM) | 0.165
13 | COc1cc(/C=C2\CCC/C(=C\c3ccc(O)c(OC)c3)C2=O)ccc1O [cyclovalone] (10 µM) | 0.0684
14 | COC[C@@H](NC(C)=O)C(=O)NCc1ccccc1 [Lacosamide] (10 µM) | -0.1
15 | COC(=O)C1=C(C)NC(C)=C(C(=O)OC)C1c1ccccc1[N+](=O)[O-] [nifedipine] (10 µM) | -0.0637
16 | Cc1cc2nc3c(=O)[nH]c(=O)nc-3n(C)c2cc1C=O (10 µM) | 0.102

Row | SMILES | morphology score
17 | CO[C@H]1C[C@@H]2CC[C@@H](C)[C@@](O)(O2)C(=O)C(=O)N2CCCC[C@H]2C(=O)O[C@H]([C@H](C)C[C@@H]2CC[C@@H](O)[C@H](OC)C2)CC(=O)[C@H](C)/C=C(\C)[C@@H](O)[C@@H](OC)C(=O)[C@H](C)C[C@H](C)/C=C/C=C/C=C/1C [sirolimus] (10 µM) | -0.126
18 | CN(c1ccc(NC(=O)Nc2ccccc2)cc1)S(=O)(=O)c1cnn(-c2ccc(F)cc2)c1 (10 µM) | 0.268
19 | CNC(=O)c1c(I)c(NC(C)=O)c(I)c(C(=O)O)c1I [iothalamic-acid-d3] (10 µM) | 0.143
20 | CCCCCCOc1nsnc1C1=CCCN(C)C1 [xanomeline] (10 µM) | 0.44
21 | CCOC(=O)C1=CCCC[C@H]1S(=O)(=O)Nc1ccc(F)cc1Cl [resatorvid] (10 µM) | 0.0683
22 | CCC[C@@H](NC(=O)N1C(=O)C(CC)(CC)[C@@H]1Oc1ccc(C(=O)N2CCN(C)CC2)cc1)c1ccc2c(c1)OCO2 (10 µM) | 0.171
23 | CCOc1cc(C(=O)N2CCC(N3CCN(C)CC3)CC2)ccc1Nc1ncc2c(n1)N(C1CCCC1)c1ccccc1C(=O)N2C (10 µM) | -0.264
24 | CCN1C[C@]2(OC(=O)c3ccccc3NC(C)=O)CC[C@H](OC)[C@@]34[C@@H]2C[C@@H]([C@@H]13)[C@@]1(O)C[C@H](OC)[C@H]2C[C@@H]4[C@]1(O)[C@H]2OC [lappaconite] (10 µM) | 0.0794
25 | CC(C)[C@H](CO)Nc1nc(Nc2cccc(Cl)c2)c2ncn(C(C)C)c2n1 [purvalanol-A] (0.833333 µM) | -0.028
26 | COc1ccc(Nc2ncnc3ccc(OC)cc23)cc1 (10 µM) | -0.228
27 | O=[N+]([O-])c1cc(O)c(O)c([N+](=O)[O-])c1 (10 µM) | 0.123
28 | CC/C(=C(\c1ccccc1)c1ccc(OCCN(C)C)cc1)c1ccccc1 [tamoxifen] (0.833333 µM) | 0.135
29 | CC(C)CCC[C@@H](C)[C@H]1CC[C@H]2[C@@H]3CC=C4C[C@@H](O)CC[C@]4(C)[C@H]3CC[C@]12C [cholesterol] (10 µM) | 0.178
30 | CCCCC1=NC2(CCCC2)C(=O)N1Cc1ccc(-c2ccccc2-c2nnn[nH]2)cc1 [irbesartan] (10 µM) | 0.0469
31 | C[N+](C)(C)CCOC(=O)CCC(=O)OCC[N+](C)(C)C [succinylcholine-chloride] (10 µM) | -0.0136
